ERK EGF block: EGF-driven ERK pathway inhibition; HEK293-V1b, EGF-stimulated phospho-ERK AlphaScreen; actives 0.41% (n = 130,000); Potency, µM (doses to about 11.5 µM), inactives show top-dose activity change, negative = inhibition, most hits filed as inhibitors; AID 1454; active = well fitted inhibition curve with a large enough effect;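 note: plate controls were stimulated vehicle wells for no effect and unstimulated vehicle basal for full effect; nearly all actives have a fitted effect of over 55% in size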
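Homogeneous cell-based phospho-ERK assay: HEK293/V1b cells in 1% FBS, compound 30 min then EGF 5 min, AlphaScreen luminescence. Activity normalized between DMSO and 25 nM EGF controls; AC50 from Hill modelling.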
* = called active by the depositor; [ ] = dose if it differs, or a comment. This excerpt belongs to a sample that is enriched for hits. Potency is the fitted concentration of half-maximal effect.

SMILES | ERK EGF block
CC(C)(C)NC(=O)CN1C(=O)/C(=C/c2ccccc2)SC1=S | 8.4%
CCOc1cc(/C=C/c2cc(C(=O)O)c3ccccc3n2)ccc1OC | 3.6%
COC(=O)N1CCC2(CC1)CN(c1ccc(-c3ccccc3)cc1)C2 | 1.0%
COC(=O)N1C2(C=CC1(C)C(=O)NCc1ccc(N(C)C)cc1)CCCCC2 (configuration not stated) | 5.3%
C[C@H]1CC[C@@H]2[C@@H](C)[C@H]3[C@H](C[C@H]4[C@@H]5CC=C6C[C@@H](O[C@]7(O[C@H]8O[C@@H](C)[C@@H](O)[C@@H](O)[C@@H]8O)C[C@@H](O[C@@H]8O[C@H](CO)[C@@H](O)[C@H](O)[C@@H]8O)[C@@H](O)[C@H](CO)O7)CC[C@]6(C)[C@H]5CC[C@@]34C)N2C1 | 4.2%[25.7 µM]
Oc1ccc2ccccc2c1CN1CCN(c2ccccc2F)CC1 | -0.4%
COc1cccc([C@@H]2Oc3ccc(Br)cc3C(=O)[C@H]2OC(=O)Nc2ccc(OC(F)F)cc2)c1 | 0.5%
COc1ccc(Nc2ccncc2[N+](=O)[O-])cc1 | 0.9%
COc1ccc2c(c1)C(=O)[C@@H](OC(=O)NC1CCCC1)[C@H](c1ccc(OC)c(Br)c1)O2 | -4.7%
COc1cc2c(cc1NC(=O)c1ccc(C)c([N+](=O)[O-])c1)oc1ccccc12 | 5.4%
O=c1c(-c2ccccc2)nc2cnc(N3CCNCC3)nc2n1Cc1cccs1 | 24.0%
C[C@@H](NCCc1ccc(O)cc1)[C@@H](O)c1ccc(O)cc1 | -3.9%
COc1ccc2c(c1)C(=O)[C@H](OC(=O)NCc1ccc3c(c1)OCO3)[C@@H](c1ccc(OC)c(Br)c1)O2 | -5.3%
COc1cccc(-c2ccc3ncnc(NCc4cccs4)c3c2)c1 | 28.2µM*
NCCC[C@@H](CC(=O)N[C@@H]1CCCC[C@H]1C(=O)N[C@H](CC(=O)N[C@@H](CCC(=O)O)CC(=O)O)Cc1ccccc1)NC(=O)C[C@H](Cc1c[nH]c2ccccc12)NC(=O)[C@@H]1CCCC[C@H]1N | -0.1%
CC(C)c1ccc(Cn2ccc3c4c(N)nc(NC5CC5)nc4ccc32)cc1 | -13.3%
CCN1/C(=N\N)c2cccc3cccc1c23 | 12.6µM*
CCOc1ccc(NC(C)=O)cc1 | -17.0%
Cc1ccc(NC(=O)C(c2ccccc2)N(C)C)cc1Cl (configuration not stated) | -6.9%
CCN1C(=C(C#N)C#N)C=Cc2ccccc21 | -4.8%
OC[C@@H](O)[C@@H](O)CCc1ccccc1 | -7.7%
COc1ccc2[nH]c3c(NCCC4=CCCCC4)ncnc3c2c1 | 20µM*
COc1ccc(-c2nc(-c3ccccc3)c(NC(C)(C)C)o2)cc1 | -13.6%
COc1ccc(/C=N/NC(=O)c2cccnc2)cc1COc1ccc(NC(C)=O)cc1 | 1.2%[57.5 µM]
C=CCC(C)(O)c1ccsc1 (configuration not stated) | -11.7%
SMILES | ERK EGF block
CCOc1ccc(NC2=C(OC)C(=O)c3ccccc3C2=O)cc1 | 12.6µM*
CCN1C(=O)/C(=C2/C=Cc3ccccc3N2CC)SC1=S | 15.8µM*
CCOC(=O)c1[nH]cnc1N=Nc1c(O)ccc2ccccc12 | -15.7%
CC(=O)CCOC1CCCCO1 (configuration not stated) | 1.2%
O=C(c1cc([N+](=O)[O-])cc([N+](=O)[O-])c1)N(c1ccccn1)c1ccccn1 | -2.1%
CC1(C)CC=C(O[Si](C)(c2ccccc2)c2ccccc2)CC1 | -6.0%
Cc1ccc(NCCC(=O)c2ccccc2)cc1Cl | -1.2%[57.5 µM]
c1ccc(-c2ccc(N3CC4(CCNCC4)C3)cc2)cc1 | 20µM*
Cc1oc(-c2cccc3ccccc23)nc1CN1CCN(c2ncnc3ccccc23)CC1 | 31.6µM*
CCc1ccc(NC(=O)NCC2CCN(c3ccc(OC)cc3)C2)cc1 (configuration not stated) | -17.4%[57.5 µM]
NC(=O)c1cccnc1Nc1cccc(F)c1 | -4.0%
COC(=O)CN1C(=S)N(c2ccc(OC)cc2)C(=O)/C1=C/c1ccc(OC)cc1 | -10.1%
CC(=O)O[C@@H]1C(CO[Si](C)(C)C(C)(C)C)=C(Br)C(=O)[C@@H]2O[C@]12C | -10.5%
CN(C)/C=C(/C(=O)c1ccc(Cl)cc1)n1cncn1 | -5.4%
CC1=NN(c2ccc([N+](=O)[O-])cc2)C(=O)C1[N+](=O)[O-] (configuration not stated) | 7.0%
CCCCCN=c1ccn(Cc2ccccc2)c2ccccc12 | -10.9%
COC(=O)C1(C)C=C(Nc2ccc(OC)cc2)C(=O)N1c1ccc(OC)cc1 (configuration not stated) | 0.0%
COc1ccc(-c2nc3cnc(N4CCNCC4)nc3n(CCc3ccccc3)c2=O)cc1 | -2.1%
N#Cc1cccc(CS(=O)(=O)c2ccccc2)c1 | -3.5%
COc1ccc(-c2[nH]ncc2C=O)cc1 | 3.7%
CC[C@H](C)[C@@H](NC(=O)O[C@H]1C(=O)c2ccc(OC)cc2O[C@@H]1c1ccc2c(c1)OCO2)C(=O)OC | -8.6%
CCN(CC)c1ccc(NC2=C(Cl)C(=O)c3ccccc3C2=O)cc1 | 10µM*
OC[C@H]1O[C@@H](n2cnc3c(Nc4ccccc4)ncnc32)[C@H](O)[C@H]1O | -3.6%
O=C(c1ccco1)N1CCC2(CC1)CCN(c1ccncc1)CC2 | 2.8%
N#CCCN1CCCc2cc(N=Nc3ccc(C(F)(F)F)cc3)ccc21 | 22.4µM*
SMILES | ERK EGF block
CN(C)c1ccc(-c2cc(NCc3ccccc3)ncn2)cc1 | 34.5%
COc1cc(/C=C/c2cc(C(=O)O)c3ccccc3n2)cc(OC)c1O | 31.6µM*
COc1cccc([C@@H]2Oc3ccc(OC)cc3[C@H](O)[C@H]2O)c1 | -8.3%
C[C@H]1C[C@@H]2[C@@H]([C@@H](O)C[C@@]3(C)[C@H]2CC[C@]3(O)C(=O)CO)[C@@]2(C)C=CC(=O)C=C12 | 10.7%[25.7 µM]
CC(=O)O[C@@H](C)C#C[Si](C)(C)c1ccccc1 | -10.6%
CN(C)c1ccc(/C=C(/C(=O)c2ccc(Cl)cc2Cl)n2cncn2)cc1 | 5.3%
COC(=O)c1cccc(NC(=O)c2ccccc2)c1 | -1.6%[57.5 µM]
COC(=O)[C@@]1(Cc2ccc(OC)cc2)[C@H]2c3cc(C(=O)N(C)C)n(Cc4nc5ccccc5[nH]4)c3C[C@H]2CN1C(=O)c1ccccc1 | -5.2%
COc1ccc(/C=N/NC(=O)c2cccnc2)cc1COc1ccc([N+](=O)[O-])cc1 | 22.4µM*
CCc1c2c(nc3c(C(C)C)cccc13)-c1cccc(=O)n1C2 | -5.0%
COc1ccc(-c2[nH]nc3oc(=O)c(CCO)c(C)c23)cc1 | 15.8µM*
Cc1cccc(CNc2ncnc3ccc(-c4cccc(C#N)c4)cc23)c1 | 14.6%
Cc1ccnc(NC(c2cccnc2)c2ccc3cccnc3c2O)c1 (configuration not stated) | 3.3%
COC(=O)[C@@]1(Cc2ccccc2)[C@H]2c3cc(C(=O)N4CCCC4)n(Cc4ccc(O)c(OC)c4)c3C[C@H]2CN1C(=O)c1ccccc1 | 2.3%
COc1ccc(OC)c(-c2c3cc(O)c(=O)cc-3oc3cc(O)c(O)cc23)c1 | 25.1µM*
Cc1ccc(-c2csc3ncnc(Nc4ccc(C(=O)O)cc4)c23)cc1 | 9.6%[57.5 µM]
COc1ccc(C2=CC3=C(Br)C(=O)C(C)(OC(=O)CCc4ccccc4)C(=O)C3=CO2)cc1 (configuration not stated) | 6.5%
COc1ccc(N2CCN(C(=S)NCc3ccc(C)cc3)CC2)cc1 | 0.1%
COc1ccc2c(c1)C(=O)[C@H](OC(=O)N[C@H]1CCCc3ccccc31)[C@@H](c1ccc(OC)c(Br)c1)O2 | -6.5%

High-throughput results from PubChem BioAssay.
